High-throughput results as filed in PubChem.
TDP1 cell noCPT: qHTS for Inhibitors of human tyrosyl-DNA phosphodiesterase 1 (TDP1): qHTS in cells in absence of CPT. DT40 Tdp1-/- hTDP1 cells, no CPT, ATP luminescence, 48 h. Potency, µM (titrated, usually from 46.2 µM), inactives show at the top dose activity change, negative = growth inhibition, usual class: inhibitors. 15% of 420,000 active. AID 686978, 2013; also: potency is read from the fitted curve at half-maximal effect; nearly all actives have a fitted effect of over 55% in size
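Growth kinetics read by CellTiter-Glo luminescence after ≥48 hr at 37 °C. Cells: DT40 Tdp1-/- stably carrying human TDP1, 400 per well, compound exposure in the absence of CPT (DMSO vehicle).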
Gal4-VP16 FLuc: Gal4-VP16 reporter inhibition counter-screen | 3.5% of 310,000 active | Potency, µM (series often up to 53.6 µM), for the others: at the highest dose activity, negative = inhibition, actives largely listed as inhibitors | Drosophila S2 Gal4-VP16 UAS-luciferase, luminescence, 20 h | AID 2546;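 also: Gal4-VP16 expression switched on by copper sulfate through the metallothionein promoter; potency is read from the fitted curve at half-maximal effect; nearly all actives have a fitted effect of over 50% in size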
RORgamma inh: ROR gamma (mouse) transcription inhibition | P51450 | Drosophila S2 Gal4-RORgamma UAS-luciferase reporter, 20 h | Potency, µM (top dose mostly 53.6 µM), without a hit: at the top dose activity change, negative = inhibition, usual class: inhibitors | 5.4% of 310,000 active | AID 2551; also: potency is read from the fitted curve at half-maximal effect; nearly all actives have a fitted effect of over 60% in size
Target sequence (P51450 whole entry, looked up, the tested form may be a part): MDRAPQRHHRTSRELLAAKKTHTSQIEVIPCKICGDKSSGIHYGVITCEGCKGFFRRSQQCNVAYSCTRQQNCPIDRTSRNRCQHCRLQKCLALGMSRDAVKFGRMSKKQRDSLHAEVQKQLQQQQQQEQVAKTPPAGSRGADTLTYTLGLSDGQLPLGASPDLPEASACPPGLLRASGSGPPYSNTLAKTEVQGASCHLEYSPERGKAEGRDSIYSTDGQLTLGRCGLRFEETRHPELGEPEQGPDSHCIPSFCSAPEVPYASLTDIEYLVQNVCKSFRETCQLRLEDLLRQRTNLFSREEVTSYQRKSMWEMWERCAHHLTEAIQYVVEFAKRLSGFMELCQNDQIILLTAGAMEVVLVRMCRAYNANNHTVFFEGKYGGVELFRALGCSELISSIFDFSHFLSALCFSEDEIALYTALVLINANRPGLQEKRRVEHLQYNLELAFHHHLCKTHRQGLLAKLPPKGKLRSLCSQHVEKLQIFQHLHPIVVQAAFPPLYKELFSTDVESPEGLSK
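Read-out: Photinus luciferase luminescence; inhibitors lower reporter signal. Insect Schneider cells with Gal4-ROR gamma fusion under metallothionein promoter, UAS reporter; 700 uM final copper sulfate induction, 20 hr, ambient temperature.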
IL-1B inflam inh: inflammasome signaling inhibition, IL-1 beta readout; AID 743279; 4.7% of 360,000 active; activity change, % at 57.5 µM; THP-1 LPS/ATP IL-1B secretion, AlphaLISA, 16 h; hits give low values; in the data active = activity change below about -50%; inconclusive = mostly about -30% to -49%
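THP-1 cells pretreated 1 hr with compounds (up to 57.5 uM final), then stimulated with LPS (250 ng/mL final) plus ATP (1.25 mM final); secreted IL-1B measured by AlphaLISA after 16 hr, decreased signal indicating inhibition.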
TDP1 cell CPT: growth inhibition of DT40 Tdp1-/-;hTDP1 cells with camptothecin (screen for TDP1 inhibitors); chicken DT40 Tdp1-/-;hTDP1 cells + 20 nM CPT, ATP luminescence, 48 h; Potency, µM (highest dose often 46.2 µM), for inactives: at the top dose activity change, negative = growth inhibition, usual class: inhibitors; 12% of 420,000 active; AID 686979; also: potency is read from the fitted curve at half-maximal effect; nearly all actives have a fitted effect of over 55% in size
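Chicken DT40 Tdp1-/- cells stably complemented with human TDP1 were seeded at 400 cells/well in medium containing 20 nM camptothecin, exposed to pin-transferred compounds, and grown at 37 °C for at least 48 hr. Viability was read as ATP luminescence.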
LDHA block: LDHA (human) enzyme inhibition; P00338; purified LDHA, NADH/diaphorase-resazurin fluorescence; hits give low values; activity change, % (values are at about 110 or 230 µM); 0.15% of 480,000 active; in the data active = activity change below about -30%; inconclusive = mostly about -25% to -30%;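 also: plate controls were DMSO wells for no effect and wells without enzyme for full effect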
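Enzyme activity of human lactate dehydrogenase 5 (2 nM; 0.06 mM NADH, 0.2 mM pyruvate, 5 min, RT) is measured via a resazurin/diaphorase fluorescence readout of residual NADH.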
* hit, by the source's call; ? = inconclusive; · = no result given. An excerpt weighted towards active compounds, which were near 18% of everything screened. Unless noted, calls follow the shape of the dose curve; as a rule, active = well fitted curve in the direction sought with a large enough effect; inconclusive = small, poorly fitted or top-dose-only effect, or another doubt; inactive = no such curve, though single readings can be large; an effect the other way counts as inactive or inconclusive. Unless noted, % is scaled to controls: 0 for no effect and ±100 for the full control effect.

SMILES	TDP1 cell noCPT	Gal4-VP16 FLuc	RORgamma inh	IL-1B inflam inh	TDP1 cell CPT	LDHA block
O=C(NC(=S)N1CCN(c2c(Cl)cccc2[N+](=O)[O-])CC1)c1cccs1	?	0.159µM*	0.282µM*	4.2	?	-5.5
Cc1ccc(NCC(=O)N/N=C/c2cc3ccccc3nc2Cl)cc1	29.1µM*	2.9%	7.1%	-21.0	23.1µM*	0.7
Brc1ccc(CNc2nc3ccccc3n2CCN2CCCCC2)cc1	23.1µM*	-22.5%	?	?	?	1.0
CCN(CC)S(=O)(=O)c1ccc(N(C)CCOc2ccc(Br)cc2)nc1	·	·	·	·	·	7.9
O=C(COc1ccccc1Cl)Nc1ccc2oc(-c3ccc(F)cc3)nc2c1	·	·	·	·	·	7.2
CCN(CC)S(=O)(=O)N(C)Cc1ccc2c(c1)OCCO2	·	·	·	·	·	-2.8
CCOC(=O)C1=C(C)NC(=S)N(C(C)=O)C1c1ccc(OC)c(OC)c1 (stereo unspecified)	-2.9%	4.4%	?	-3.3	11.5%	-1.7
COc1ccnc(NCc2cccc(C(F)(F)F)c2)c1C#N	-5.1%	-2.3%	-15.4%	-9.1	12.4%	-9.1
COc1cc(Cl)c(C)cc1NC(=O)c1cnc(N2CCOCC2)c2ccccc12	9.2µM*	·	·	·	10.3µM*	10.0
Cc1ccc(S(=O)(=O)NCc2c(C)nn(Cc3ccccc3)c2C)cc1C	·	·	·	·	·	0.7
COc1ccc(N2CCN(c3nc4cc(C)ccc4cc3C=O)CC2)cc1	?	-8.5%	?	-64.2*	?	-3.9
Cc1ccc(F)cc1NC(=O)c1nc2ccccc2nc1N1CCOCC1	·	·	·	·	·	-2.2
Cc1nc(Nc2nc(CSc3nc4ccccc4[nH]3)cc(=O)[nH]2)nc2ccccc12	6.51µM*	?	?	-86.9*	4.11µM*	5.5
COc1ccc(N2CCN(C(=O)c3cc(C4CC4)nn3-c3ccccc3)CC2)cc1	?	·	·	4.8	?	1.7
CC(=O)OCC1=C[C@@H]2OC(=O)C3=CO[C@@H](O[C@@H]4O[C@H](CO)[C@@H](O)[C@H](O)[C@H]4O)[C@H]1[C@@H]32	-25.6%	·	·	14.1	0.1%	1.7
O=C(Nc1ccc(F)c(Cl)c1)C1Cc2c(-c3cccc(F)c3)ccnc2O1 (stereo unspecified)	?	·	·	?	?	-5.6
CCCN(Cc1nnc(-c2ccccc2Cl)o1)C(=O)c1ccc(C#N)cc1	·	·	·	·	·	-2.5
CCn1c(C)cc(C(=O)Cn2cnc3c2c(=O)n(C)c(=O)n3C)c1C	·	·	·	·	·	7.2
O=C(NC1CCCCCCC1)c1nn(Cc2ccccc2)c(=O)c2ccccc12	·	·	·	·	·	-0.6
N#Cc1ccsc1NC(=O)CN(Cc1ccccc1)Cc1ccccc1	14.6µM*	-3.8%	13.0%	0.0	20.6µM*	-7.1
S=C(NCCc1ccccc1)N1CCN(C(c2ccccc2)c2ccccc2)CC1	16.4µM*	?	10µM*	-2.5	11.6µM*	-4.1
CCN1CCC(O)(/C=C/c2ccc(C(C)C)cc2)C(C(=O)/C=C/c2ccc(C(C)C)cc2)C1 (stereo unspecified)	23.1µM*	·	·	-116.9*	14.6µM*	2.0
CC(C)CNC(=O)c1cc(-c2ccccc2F)no1	·	·	·	·	·	-10.1
COc1ccc(N2CCN(C(=O)c3cn(C)c(=O)c4c3c3ccccc3n4C)CC2)cc1	14.6µM*	14.2%	27.9%	28.3	?	-0.9
O=C(N/N=C/c1c(O)ccc2ccccc12)Nc1ccccc1	14.6µM*	·	·	84.7	25.9µM*	5.2
SMILES	TDP1 cell noCPT	Gal4-VP16 FLuc	RORgamma inh	IL-1B inflam inh	TDP1 cell CPT	LDHA block
COC(=O)c1c(NC(=O)CN2CCCc3ccccc32)sc(C)c1C	?	?	?	-4.1	20.6µM*	0.9
CC(NC(=S)Nc1ccc(F)cc1)C(c1cccs1)N1CCOCC1 (stereo unspecified)	?	?	3.98µM*	-3.6	?	-7.3
CCc1ccc(NC(=O)N(Cc2cn(CC)c3ccccc23)C2CCCCC2)cc1	11.6µM*	·	·	·	7.31µM*	-5.2
Cc1ccc(-n2ncc3c(N4CCN(C)CC4)ncnc32)cc1C	?	·	·	·	?	-3.2
O=C(OCc1ccc(F)cc1)c1cccc(S(=O)(=O)N2CCCCC2)c1	·	·	·	·	·	8.1
CCCCCCCC1C(C#N)=C(N)SC(N)=C1C#N	·	·	·	·	·	-6.2
